# From PubChem
# The full list was thinned out, with hits kept by preference.
# mHTT-CaM PPI inh: disrupts binding of mutant huntingtin to calmodulin | P42858 | AlphaScreen His-mHTT/GST-CaM binding, luminescence | inhibition, % at 15 µM | 190,000 tested, 3.6% active | AID 1671202;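 note: 0% = both proteins with DMSO and 100% = one protein alone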
# Pf apPOL inh: Pf-apPOL DNA polymerase inhibition; Recombinant Pf-apPOL, molecular beacon fluorescence, 1.5 h; inhibition, % at 10 µM; 210,000 tested, 0.25% active
# Numbers without * were called inactive; i = inactive; / = no result given; + = active, no number; ! = repeats disagree. Cut-off read from the data, not from the text of the source: active = inhibition above about 50%; inactive = the rest.
SMILES,mHTT-CaM PPI inh,Pf apPOL inh
N#CCSc1nc(-c2ccccc2)c(-c2ccccc2)o1,-26,92*!
O=C1CC(c2ccco2)CC2=C1C(c1ccc(Cl)cc1)C1=C(N2)c2ccccc2C1=O (centres undefined),64*,-3
CC(=O)NC(c1cccc([N+](=O)[O-])c1)c1ccc2cccnc2c1O (centres undefined),100*,1
CCc1nc(C2CCCN(C(=O)Cc3c[nH]c4ccccc34)C2)n[nH]1 (centres undefined),61*,12
COc1ccccc1N1CCN(CC(O)COC2CC3CCC2(C)C3(C)C)CC1 (centres undefined),20,5
CC(C)Oc1ccc(C(O)=C2C(=O)C(=O)N(CCCn3ccnc3)C2c2ccccc2F)cc1 (centres undefined),5,-8
Cc1ccc(NC(=O)N2CCc3c(c(COc4ccccc4)nn3C)C2)cc1C,31,-1
O=S(=O)(c1ccc(-c2csc(=Nc3cccc(Cl)c3)n2CCO)cc1)N1CCCCC1,51*,-7
Cc1ccccc1CSCC(=O)Nc1cc(Cl)ccc1C,-13,-2
CC(=O)Nc1ccc(Nc2nc(-c3ccccc3)cs2)cc1,44,-2
Cc1nc2nc(SCC(=O)NCC3CCCO3)nn2c(C)c1Cc1ccccc1Cl (centres undefined),15,2
Cc1nn(C)c(C)c1N1C(=O)c2ccccc2C1=O,-2,-1
O=[N+]([O-])c1ccc(N2CCNCC2)cc1NC1C2CC3CC(C2)CC1C3 (centres undefined),82*,0
O=C(c1cccs1)N1CCCC(c2nncn2-c2ccccc2)C1 (centres undefined),-5,2
Cc1ccc(OCc2nc3ccccc3n2C(C)C)cc1,-17,-2
COc1ccccc1C1CC(=O)NC(SCC(N)=O)=C1C#N (centres undefined),5,-1
Cn1cc2c3c(cccc31)CN(C(=O)c1ccc(Br)cc1)CC2,54*,-5
O=C(c1ccccc1)N1CCC(CCNS(=O)(=O)Cc2ccccc2)CC1,28,0
CC(=O)C1C(=O)CC(c2ccco2)CC1=O (centres undefined),-1,/
O=C(NCCN1CCOCC1)C1CCCN(c2nccnc2Sc2ccccc2)C1 (centres undefined),-1,-2
COc1ccc(S(=O)(=O)Nc2ccc3c(c2)OCO3)cc1[N+](=O)[O-],14,-2
O=C1C2C3C=CC(O3)C2C(=O)N1c1cc(C(F)(F)F)ccc1Cl (centres undefined),-4,-3
O=C1CSC(c2cccc(F)c2)N1c1cc(Cl)cc(Cl)c1 (centres undefined),-38,-3
COc1ccc(N=Cc2cc3c(cc2[N+](=O)[O-])OCO3)cc1Cl,40,16
Cc1nn(C(=O)C(C)N2C(=O)c3ccccc3C2=O)c(C)c1Br (centres undefined),-3,-1
SMILES,mHTT-CaM PPI inh,Pf apPOL inh
O=C(C1CC(=O)N(c2ccc(F)c(Cl)c2)C1)N1CCN(c2ccccc2)CC1 (centres undefined),1,0
CC1CCCCN1S(=O)(=O)c1ccc(C(=O)Nc2nc(-c3ccccn3)cs2)cc1 (centres undefined),100*,-9
Cc1ccc2oc(C(=O)N3CCN(c4cccc(C(F)(F)F)c4)CC3)cc2n1,72*,-10
Nc1sc2c(c1-c1nn[nH]n1)CCCC2,90*,/
CCCn1ncc(N2CCC(C(=O)NCc3ccccc3Cl)CC2)cc1=O,-9,-5
Cc1ccc(NC(=O)Cc2nc(-c3ccccn3)n[nH]2)cc1,69*,-6
COc1cccc(C(=O)Nc2ccc(-c3nc4cc(C)ccc4o3)cc2)c1,4,1
O=C(Nc1c2c(nn1-c1ccc(Cl)cc1)CS(=O)(=O)C2)c1c(F)cccc1F,-1,0
O=C(COc1ccc(Cl)cc1)NCCSc1c[nH]c2ccccc12,17,-6
O=C(NCc1ccccc1)N1CC2CCCN2c2ccccc21 (centres undefined),83*,0
O=C(NCC1CCCO1)c1cc2n(n1)C(C(F)(F)F)CC(c1ccc(Cl)c(Cl)c1)N2 (centres undefined),54*,-8
Cc1ccc2oc(-c3noc(CNC(=O)Cc4ccccc4)n3)c(C)c2c1,1,-3
CCOc1ccc(NS(=O)(=O)c2ccc(NS(=O)(=O)c3ccccc3)cc2)cc1,-3,-4
Cc1cc2c(cc1C)NC(CC(=O)Nc1ccccc1OC(F)F)C(=O)N2 (centres undefined),50*!,5
COc1cc(NC(=O)N2CCc3cn(C)c4cccc(c34)C2)cc(OC)c1,-2,-1
N#CC1(c2ccccc2C2(C#N)CC2)CC1,/,-4
Cc1ccc2nc3c(cc(C(=O)NCCc4ccccc4)c(=N)n3Cc3ccco3)c(=O)n2c1,56*,-1
COc1cccc2sc(NC(=O)NCc3cccs3)nc12,-10,-10
CCCn1cc2c3c(cccc31)CN(C(=O)c1ccc(F)cc1)CC2,94*,0
O=C1OC(c2ccc(Cl)cc2Cl)=N/C1=C\c1ccco1,4,-10
O=C(NCCN1CCOC1=O)c1ccc([N+](=O)[O-])cc1,-5,-3
O=C(c1ccccc1OCC1CCN(C(=O)C2CCCCC2)CC1)N1CCCC1,13,0
